This is an account of results in PubChem BioAssay (NCATS).

Each structure is given as a SMILES string. A number with no mark means an inactive call. The rule behind the calls is not given here.
Potency is the fitted concentration of half-maximal effect.

This assay relates to HIV-1 nucleocapsid protein NCp7 (binding to TG oligonucleotide). Briefly: HIV Nucleocapsid (AID 346).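 Note: potency is for inhibitors that block NC binding and lower polarization.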 The conditions noted are these: HIV-1 NC / fluorescein-TGTGTGTG probe, fluorescence polarization. In short, it runs like this:
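Inhibition of nucleocapsid binding to single-stranded 5'-TGTGTGTG probe (10 nM) was measured by fluorescence polarization after 1 hr at room temperature with 100 nM protein under high-salt, zinc-containing, reducing conditions.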
(Fluorescence polarisation rises when a labelled molecule tumbles more slowly, as on binding a larger partner.)
Take `COc1ccccc1-c1nc(NCc2cccnc2)c2ccccc2n1`: the Potency was over 20 µM.

Turning to `Cn1cccc1C(=O)N1CCC2(CC1)CCN(c1ccncc1)CC2`, the Potency was over 20 µM. Take `O=C(c1cccc(F)c1)N1CCC2(CC1)CCN(c1ccc(-c3ccccc3)cc1)CC2`: the Potency is over 20 µM. For `Cc1noc(C)c1-c1cc(Nc2ccccc2)ncn1`, the Potency is over 20 µM.

For `COCCn1c(=O)c(-c2ccc(OC)cc2)nc2cnc(Nc3ccccc3)nc21`, the Potency is over 20 µM. The figure for `O=c1c(-c2cccc(F)c2)nc2cncnc2n1Cc1ccc(F)cc1` is over 20 µM; for `O=c1c(-c2cc(F)cc(F)c2)nc2cnc(N3CCOCC3)nc2n1Cc1ccc(F)cc1` it is over 20 µM. As to `NC(=O)c1ccccc1-c1nc(-n2ccnc2)c2ccccc2n1`, the Potency was over 20 µM. The result for `O=C(Nc1cccc(F)c1)N1CC[C@@]2(CCCN(C(=O)c3cccc(F)c3)C2)C1` reads over 20 µM; that for `O=c1c(-c2ccc(F)c(F)c2)nc2cncnc2n1Cc1ccccc1Cl`, over 20 µM. Consider `COc1ccc(C(=O)N2CCC3(CC2)CN(CC(C)C)C3)cc1`, for which the Potency was over 20 µM. The result for `CN(C)Cc1ccccc1-c1cncnc1Nc1ccncc1` reads over 20 µM; that for `Cc1cnc(CNc2ncnc3ccc(-c4ccoc4)cc23)cn1`, over 20 µM.

`COc1ccccc1-c1nccc(NCc2cccs2)n1`: the Potency was over 20 µM.

Consider `COc1ccccc1CN1CCCC2(CCN(C(=O)c3cccc(F)c3)CC2)C1`, for which the Potency is over 20 µM.

Consider `COc1ccccc1CN1CC2(CCN(C(=O)c3ccncc3)CC2)C1`, for which the Potency was over 20 µM.

`c1ccc(CNc2ncncc2-c2ccoc2)cc1`: the Potency was over 20 µM.

With `COCC(=O)N1CCC[C@@]2(CCN(c3ncccn3)C2)C1`, the Potency is over 20 µM. Consider `Cc1nc2cncnc2n(Cc2ccccc2)c1=O`, for which the Potency is over 20 µM.

In the case of `CN(C)c1cc(-c2cccc(NS(C)(=O)=O)c2)ncn1`, the Potency was over 20 µM.

With `O=C(c1cc(C(F)(F)F)cc(C(F)(F)F)c1)N1CCC[C@@]2(CCN(c3ccccn3)C2)C1`, the Potency is over 20 µM. The figure for `CS(=O)(=O)Nc1cccc(-c2ccc3ncnc(N4CCNCC4)c3c2)c1` is over 20 µM; for `Cc1noc(C)c1C(=O)N1CCC2(CCCN(c3ccccc3)C2)CC1` it is over 20 µM.

Consider `COc1ccc(NC(=O)N2CC3(CCN(C(=O)c4cccn4C)CC3)C2)cc1`, for which the Potency was over 20 µM. Regarding `N#Cc1cccc(-c2ccc3ncnc(NC4CCNCC4)c3c2)c1`, the Potency was over 20 µM.
